Source: the supplement of paper PMC11732987, “Enantioselective OTUD7B fragment discovery through chemoproteomics screening and high-throughput optimisation” (Communications Chemistry, 2025)

Assays:
Test in all cases: log2 ratio of Biotin-Ahx-Ub-VS probe labelling (fragment/DMSO); higher = less target engagement (more negative = stronger competition), active = hit call of the paper (q ≤ 0.05, log2 ratio ≤ -1)
Conditions in all cases: compound concentration: 200 uM; treatment time: 3 h
USP42 = target: T1, USP42 (UniProt Q9H9J4)
T1 sequence (whole entry): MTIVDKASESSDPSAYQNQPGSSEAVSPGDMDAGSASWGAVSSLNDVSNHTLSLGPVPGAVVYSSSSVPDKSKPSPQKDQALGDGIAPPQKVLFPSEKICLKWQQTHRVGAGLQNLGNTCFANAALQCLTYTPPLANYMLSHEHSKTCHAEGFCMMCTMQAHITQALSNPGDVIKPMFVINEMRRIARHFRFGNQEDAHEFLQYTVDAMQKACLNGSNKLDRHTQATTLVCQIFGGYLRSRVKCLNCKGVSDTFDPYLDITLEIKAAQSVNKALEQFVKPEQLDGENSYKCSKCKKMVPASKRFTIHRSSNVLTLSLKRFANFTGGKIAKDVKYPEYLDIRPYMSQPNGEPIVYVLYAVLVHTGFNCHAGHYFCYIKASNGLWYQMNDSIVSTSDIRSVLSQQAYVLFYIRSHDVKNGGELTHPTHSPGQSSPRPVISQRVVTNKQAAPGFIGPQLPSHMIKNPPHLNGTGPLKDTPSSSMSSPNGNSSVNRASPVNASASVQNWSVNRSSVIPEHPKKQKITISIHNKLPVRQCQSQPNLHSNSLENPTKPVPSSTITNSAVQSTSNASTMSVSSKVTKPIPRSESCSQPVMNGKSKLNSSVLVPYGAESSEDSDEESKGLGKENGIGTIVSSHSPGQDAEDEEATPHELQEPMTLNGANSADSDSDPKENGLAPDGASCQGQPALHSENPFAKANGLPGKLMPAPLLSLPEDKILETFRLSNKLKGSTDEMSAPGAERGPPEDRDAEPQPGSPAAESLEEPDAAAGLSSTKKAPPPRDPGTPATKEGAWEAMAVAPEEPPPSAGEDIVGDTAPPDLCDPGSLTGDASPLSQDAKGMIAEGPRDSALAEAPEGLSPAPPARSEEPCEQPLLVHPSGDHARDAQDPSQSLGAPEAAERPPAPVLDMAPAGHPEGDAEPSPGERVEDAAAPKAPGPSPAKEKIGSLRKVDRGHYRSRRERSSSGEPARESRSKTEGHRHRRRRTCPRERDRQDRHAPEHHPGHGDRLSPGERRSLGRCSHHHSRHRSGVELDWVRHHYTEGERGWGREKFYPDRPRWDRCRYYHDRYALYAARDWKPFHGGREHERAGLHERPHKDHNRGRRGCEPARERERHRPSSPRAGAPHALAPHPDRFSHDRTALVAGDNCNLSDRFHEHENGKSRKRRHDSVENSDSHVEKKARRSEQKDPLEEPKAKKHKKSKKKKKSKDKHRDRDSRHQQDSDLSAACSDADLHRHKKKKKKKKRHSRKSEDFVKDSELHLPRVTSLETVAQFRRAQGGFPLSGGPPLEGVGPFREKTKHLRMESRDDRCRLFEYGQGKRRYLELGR
How it was run: (§1)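 Labelling with Biotin-Ahx-Ub-VS (0.5 µM final, 1 h) followed a 3 h triplicate treatment of HEK293T lysate (495 µg per sample, Tris/CHAPS/IGEPAL buffer with protease inhibitors) with fragment at 200 µM or vehicle. Labelled DUBs were NeutrAvidin-enriched, digested with LysC and trypsin, and run by diaPASEF LC-MS/MS. The values, average log2 fragment/vehicle ratios by unpaired t-test, come from global-median-normalised Spectronaut label-free quantities. Proteins with ≥2 unique peptides were used.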

USP46 = USP46 (UniProt P62068)
How it was run: as §1

USP47 = target: T2, USP47 (UniProt Q96K76)
T2 sequence (whole entry): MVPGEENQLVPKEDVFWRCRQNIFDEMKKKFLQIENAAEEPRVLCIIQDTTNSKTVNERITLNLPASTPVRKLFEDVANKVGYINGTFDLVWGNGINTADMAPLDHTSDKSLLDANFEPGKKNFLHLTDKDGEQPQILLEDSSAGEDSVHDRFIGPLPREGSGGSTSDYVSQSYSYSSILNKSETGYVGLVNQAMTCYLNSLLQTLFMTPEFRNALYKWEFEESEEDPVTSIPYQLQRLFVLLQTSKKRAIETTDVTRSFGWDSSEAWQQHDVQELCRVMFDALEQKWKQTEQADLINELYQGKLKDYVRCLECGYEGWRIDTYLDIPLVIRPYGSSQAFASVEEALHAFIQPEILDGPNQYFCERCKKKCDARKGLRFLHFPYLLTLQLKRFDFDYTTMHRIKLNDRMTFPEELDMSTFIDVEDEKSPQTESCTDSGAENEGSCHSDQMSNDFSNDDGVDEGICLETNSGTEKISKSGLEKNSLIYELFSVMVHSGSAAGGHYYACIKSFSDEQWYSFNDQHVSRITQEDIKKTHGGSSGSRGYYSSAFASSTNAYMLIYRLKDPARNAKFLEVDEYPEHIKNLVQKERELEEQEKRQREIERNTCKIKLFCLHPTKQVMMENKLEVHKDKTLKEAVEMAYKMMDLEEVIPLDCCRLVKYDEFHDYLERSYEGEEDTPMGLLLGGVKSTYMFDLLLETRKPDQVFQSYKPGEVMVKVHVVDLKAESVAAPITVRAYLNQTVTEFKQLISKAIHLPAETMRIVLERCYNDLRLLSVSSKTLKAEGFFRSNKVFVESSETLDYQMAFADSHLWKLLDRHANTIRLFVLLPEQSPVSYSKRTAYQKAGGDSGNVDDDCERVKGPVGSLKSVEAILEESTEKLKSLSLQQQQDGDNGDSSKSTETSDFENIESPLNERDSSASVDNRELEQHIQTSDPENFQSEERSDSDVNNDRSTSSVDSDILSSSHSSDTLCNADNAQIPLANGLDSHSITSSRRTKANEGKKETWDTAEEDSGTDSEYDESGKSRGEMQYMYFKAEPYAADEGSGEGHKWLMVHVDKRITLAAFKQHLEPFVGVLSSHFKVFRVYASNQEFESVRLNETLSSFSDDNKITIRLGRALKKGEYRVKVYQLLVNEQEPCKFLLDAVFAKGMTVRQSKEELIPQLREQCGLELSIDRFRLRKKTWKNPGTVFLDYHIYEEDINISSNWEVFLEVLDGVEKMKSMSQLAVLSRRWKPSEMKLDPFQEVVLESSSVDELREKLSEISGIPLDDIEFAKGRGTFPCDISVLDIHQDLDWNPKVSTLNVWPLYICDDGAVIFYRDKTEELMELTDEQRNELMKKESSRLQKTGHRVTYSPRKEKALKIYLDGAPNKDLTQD
How it was run: as §1

USP48 = target: T3, USP48 (UniProt Q86UV5)
T3 sequence (whole entry): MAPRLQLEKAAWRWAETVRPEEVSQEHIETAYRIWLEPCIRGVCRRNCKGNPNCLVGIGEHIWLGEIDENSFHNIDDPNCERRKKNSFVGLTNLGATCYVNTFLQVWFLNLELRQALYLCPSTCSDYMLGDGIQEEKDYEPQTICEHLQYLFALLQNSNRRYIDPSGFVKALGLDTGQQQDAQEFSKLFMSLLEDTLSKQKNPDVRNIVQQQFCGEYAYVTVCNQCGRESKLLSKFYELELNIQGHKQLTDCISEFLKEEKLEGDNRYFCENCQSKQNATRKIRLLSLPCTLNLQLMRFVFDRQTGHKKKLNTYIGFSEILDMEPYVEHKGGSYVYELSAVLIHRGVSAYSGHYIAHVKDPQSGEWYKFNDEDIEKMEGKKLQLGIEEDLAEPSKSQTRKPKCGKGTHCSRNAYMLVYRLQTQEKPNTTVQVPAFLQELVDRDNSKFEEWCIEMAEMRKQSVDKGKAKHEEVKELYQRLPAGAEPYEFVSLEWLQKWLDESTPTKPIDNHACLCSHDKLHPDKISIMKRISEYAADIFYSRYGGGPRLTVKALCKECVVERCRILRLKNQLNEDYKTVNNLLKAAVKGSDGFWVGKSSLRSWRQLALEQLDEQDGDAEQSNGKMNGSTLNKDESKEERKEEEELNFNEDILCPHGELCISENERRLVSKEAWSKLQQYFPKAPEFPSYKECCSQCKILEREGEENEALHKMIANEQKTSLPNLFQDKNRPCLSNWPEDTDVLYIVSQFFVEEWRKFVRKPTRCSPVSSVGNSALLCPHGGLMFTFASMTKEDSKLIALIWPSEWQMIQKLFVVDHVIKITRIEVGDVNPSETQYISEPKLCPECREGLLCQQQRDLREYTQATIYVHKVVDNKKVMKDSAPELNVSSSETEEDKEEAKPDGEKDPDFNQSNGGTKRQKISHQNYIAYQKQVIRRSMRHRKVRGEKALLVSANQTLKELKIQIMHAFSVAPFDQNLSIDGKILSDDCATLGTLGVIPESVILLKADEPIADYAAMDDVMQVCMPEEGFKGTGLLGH
How it was run: as §1

USP5 = target: T4, USP5 (UniProt P45974)
T4 sequence (whole entry): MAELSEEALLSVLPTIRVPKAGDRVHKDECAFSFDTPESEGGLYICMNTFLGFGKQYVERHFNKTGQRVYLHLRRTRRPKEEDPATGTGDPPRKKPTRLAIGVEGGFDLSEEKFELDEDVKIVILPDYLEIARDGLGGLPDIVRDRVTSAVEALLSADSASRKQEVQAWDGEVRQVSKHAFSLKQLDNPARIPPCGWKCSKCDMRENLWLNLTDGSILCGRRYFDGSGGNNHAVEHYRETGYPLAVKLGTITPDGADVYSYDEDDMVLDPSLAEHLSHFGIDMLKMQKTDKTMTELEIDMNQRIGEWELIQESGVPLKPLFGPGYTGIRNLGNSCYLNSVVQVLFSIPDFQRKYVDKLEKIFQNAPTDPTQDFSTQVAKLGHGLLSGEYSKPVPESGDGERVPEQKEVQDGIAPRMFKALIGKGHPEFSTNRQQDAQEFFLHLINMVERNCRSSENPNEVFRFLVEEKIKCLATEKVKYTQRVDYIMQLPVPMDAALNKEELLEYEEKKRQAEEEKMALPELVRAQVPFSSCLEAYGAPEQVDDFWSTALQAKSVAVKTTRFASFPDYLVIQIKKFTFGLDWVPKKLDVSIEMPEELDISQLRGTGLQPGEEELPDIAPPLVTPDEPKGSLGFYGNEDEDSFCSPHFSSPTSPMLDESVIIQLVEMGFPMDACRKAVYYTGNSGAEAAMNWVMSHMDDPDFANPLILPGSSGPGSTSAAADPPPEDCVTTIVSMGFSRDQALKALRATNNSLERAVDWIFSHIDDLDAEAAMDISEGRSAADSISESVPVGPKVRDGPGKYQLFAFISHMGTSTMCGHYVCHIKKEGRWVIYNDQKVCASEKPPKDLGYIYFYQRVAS
How it was run: as §1

USP54 = USP54 (UniProt Q70EL1)
How it was run: as §1

USP7 = USP7 (UniProt Q93009)
How it was run: as §1

USP8 = target: T5, USP8 (UniProt P40818)
T5 sequence (whole entry): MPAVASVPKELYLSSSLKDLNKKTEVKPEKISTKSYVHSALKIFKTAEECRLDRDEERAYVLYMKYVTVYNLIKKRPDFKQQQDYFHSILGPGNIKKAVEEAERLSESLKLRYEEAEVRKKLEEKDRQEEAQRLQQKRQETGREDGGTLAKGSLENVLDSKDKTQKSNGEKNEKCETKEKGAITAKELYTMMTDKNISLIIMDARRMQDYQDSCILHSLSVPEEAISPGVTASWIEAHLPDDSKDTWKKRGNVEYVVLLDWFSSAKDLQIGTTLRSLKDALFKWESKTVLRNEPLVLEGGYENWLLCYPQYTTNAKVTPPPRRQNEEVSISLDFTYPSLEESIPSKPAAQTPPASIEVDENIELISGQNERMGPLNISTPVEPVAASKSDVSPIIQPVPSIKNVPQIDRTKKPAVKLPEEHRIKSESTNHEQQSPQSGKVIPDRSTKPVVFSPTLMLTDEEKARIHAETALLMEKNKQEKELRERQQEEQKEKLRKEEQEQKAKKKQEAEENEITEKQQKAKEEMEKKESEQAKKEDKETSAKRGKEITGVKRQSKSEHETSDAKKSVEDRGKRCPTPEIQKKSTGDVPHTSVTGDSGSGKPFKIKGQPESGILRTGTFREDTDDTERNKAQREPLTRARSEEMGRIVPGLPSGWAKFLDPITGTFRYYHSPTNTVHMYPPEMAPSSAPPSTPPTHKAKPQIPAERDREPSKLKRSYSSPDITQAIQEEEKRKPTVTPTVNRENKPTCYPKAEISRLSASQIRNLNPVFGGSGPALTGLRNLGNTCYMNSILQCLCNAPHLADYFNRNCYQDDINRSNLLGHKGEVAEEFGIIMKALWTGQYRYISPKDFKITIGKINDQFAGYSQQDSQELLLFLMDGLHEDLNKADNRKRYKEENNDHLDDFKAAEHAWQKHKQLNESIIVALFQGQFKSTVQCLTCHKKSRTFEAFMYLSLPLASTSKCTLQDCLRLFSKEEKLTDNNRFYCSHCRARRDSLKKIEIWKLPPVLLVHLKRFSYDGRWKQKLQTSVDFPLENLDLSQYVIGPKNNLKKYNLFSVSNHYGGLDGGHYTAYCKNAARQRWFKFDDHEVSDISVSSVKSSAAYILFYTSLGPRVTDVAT
How it was run: as §1

USP9X = USP9X (UniProt Q93008)
How it was run: as §1

UniProt O00487 = target: UniProt O00487
How it was run: as §1

Measured: log2 ratio of Biotin-Ahx-Ub-VS probe labelling

USP7, sequence (Q93009 whole entry, looked up): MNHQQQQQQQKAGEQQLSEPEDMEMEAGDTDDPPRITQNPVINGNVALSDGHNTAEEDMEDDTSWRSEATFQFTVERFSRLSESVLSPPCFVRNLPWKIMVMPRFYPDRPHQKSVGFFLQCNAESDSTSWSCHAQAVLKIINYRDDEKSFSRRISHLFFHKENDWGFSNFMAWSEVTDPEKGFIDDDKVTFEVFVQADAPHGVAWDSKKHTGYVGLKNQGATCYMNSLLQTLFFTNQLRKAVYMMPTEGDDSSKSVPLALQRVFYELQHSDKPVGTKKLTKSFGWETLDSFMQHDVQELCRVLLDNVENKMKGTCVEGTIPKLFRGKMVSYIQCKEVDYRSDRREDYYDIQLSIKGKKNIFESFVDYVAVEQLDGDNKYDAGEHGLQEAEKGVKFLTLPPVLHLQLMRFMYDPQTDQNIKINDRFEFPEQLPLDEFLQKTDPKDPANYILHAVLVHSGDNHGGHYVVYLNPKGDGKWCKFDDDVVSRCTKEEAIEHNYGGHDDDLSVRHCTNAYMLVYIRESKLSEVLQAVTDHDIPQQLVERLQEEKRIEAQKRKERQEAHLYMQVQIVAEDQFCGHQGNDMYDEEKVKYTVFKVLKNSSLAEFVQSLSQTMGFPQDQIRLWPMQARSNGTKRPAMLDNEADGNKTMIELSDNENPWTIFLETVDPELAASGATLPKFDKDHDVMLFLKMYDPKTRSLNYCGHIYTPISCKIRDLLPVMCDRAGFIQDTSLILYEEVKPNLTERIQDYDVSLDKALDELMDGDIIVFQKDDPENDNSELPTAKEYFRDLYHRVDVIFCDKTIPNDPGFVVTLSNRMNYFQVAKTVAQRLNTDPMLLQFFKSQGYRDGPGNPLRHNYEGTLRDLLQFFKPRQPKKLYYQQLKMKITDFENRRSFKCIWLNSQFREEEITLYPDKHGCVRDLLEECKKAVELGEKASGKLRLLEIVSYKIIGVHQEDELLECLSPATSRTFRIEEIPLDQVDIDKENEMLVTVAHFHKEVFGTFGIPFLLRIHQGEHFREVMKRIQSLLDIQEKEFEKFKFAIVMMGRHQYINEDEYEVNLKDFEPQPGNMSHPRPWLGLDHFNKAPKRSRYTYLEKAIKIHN
USP46, sequence (P62068 whole entry): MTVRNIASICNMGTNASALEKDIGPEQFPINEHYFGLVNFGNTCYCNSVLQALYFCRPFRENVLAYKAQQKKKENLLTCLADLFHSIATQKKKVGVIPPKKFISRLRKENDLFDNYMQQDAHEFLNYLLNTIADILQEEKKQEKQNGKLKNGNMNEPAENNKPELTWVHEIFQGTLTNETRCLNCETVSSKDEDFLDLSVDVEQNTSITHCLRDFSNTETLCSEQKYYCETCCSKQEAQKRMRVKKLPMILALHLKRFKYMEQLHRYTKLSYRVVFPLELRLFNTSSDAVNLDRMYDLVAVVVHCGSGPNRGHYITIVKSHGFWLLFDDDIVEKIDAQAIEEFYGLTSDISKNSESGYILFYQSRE
UniProt O00487, sequence (O00487 whole entry): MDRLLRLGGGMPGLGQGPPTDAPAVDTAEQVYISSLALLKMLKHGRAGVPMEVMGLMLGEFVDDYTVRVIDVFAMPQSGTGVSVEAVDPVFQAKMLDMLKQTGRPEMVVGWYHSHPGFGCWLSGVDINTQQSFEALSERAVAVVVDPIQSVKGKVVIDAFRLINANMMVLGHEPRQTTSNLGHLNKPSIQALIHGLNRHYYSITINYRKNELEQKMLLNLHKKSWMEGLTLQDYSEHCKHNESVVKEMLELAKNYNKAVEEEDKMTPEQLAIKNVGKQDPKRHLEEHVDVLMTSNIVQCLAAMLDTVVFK
USP9X, sequence (Q93008 whole entry): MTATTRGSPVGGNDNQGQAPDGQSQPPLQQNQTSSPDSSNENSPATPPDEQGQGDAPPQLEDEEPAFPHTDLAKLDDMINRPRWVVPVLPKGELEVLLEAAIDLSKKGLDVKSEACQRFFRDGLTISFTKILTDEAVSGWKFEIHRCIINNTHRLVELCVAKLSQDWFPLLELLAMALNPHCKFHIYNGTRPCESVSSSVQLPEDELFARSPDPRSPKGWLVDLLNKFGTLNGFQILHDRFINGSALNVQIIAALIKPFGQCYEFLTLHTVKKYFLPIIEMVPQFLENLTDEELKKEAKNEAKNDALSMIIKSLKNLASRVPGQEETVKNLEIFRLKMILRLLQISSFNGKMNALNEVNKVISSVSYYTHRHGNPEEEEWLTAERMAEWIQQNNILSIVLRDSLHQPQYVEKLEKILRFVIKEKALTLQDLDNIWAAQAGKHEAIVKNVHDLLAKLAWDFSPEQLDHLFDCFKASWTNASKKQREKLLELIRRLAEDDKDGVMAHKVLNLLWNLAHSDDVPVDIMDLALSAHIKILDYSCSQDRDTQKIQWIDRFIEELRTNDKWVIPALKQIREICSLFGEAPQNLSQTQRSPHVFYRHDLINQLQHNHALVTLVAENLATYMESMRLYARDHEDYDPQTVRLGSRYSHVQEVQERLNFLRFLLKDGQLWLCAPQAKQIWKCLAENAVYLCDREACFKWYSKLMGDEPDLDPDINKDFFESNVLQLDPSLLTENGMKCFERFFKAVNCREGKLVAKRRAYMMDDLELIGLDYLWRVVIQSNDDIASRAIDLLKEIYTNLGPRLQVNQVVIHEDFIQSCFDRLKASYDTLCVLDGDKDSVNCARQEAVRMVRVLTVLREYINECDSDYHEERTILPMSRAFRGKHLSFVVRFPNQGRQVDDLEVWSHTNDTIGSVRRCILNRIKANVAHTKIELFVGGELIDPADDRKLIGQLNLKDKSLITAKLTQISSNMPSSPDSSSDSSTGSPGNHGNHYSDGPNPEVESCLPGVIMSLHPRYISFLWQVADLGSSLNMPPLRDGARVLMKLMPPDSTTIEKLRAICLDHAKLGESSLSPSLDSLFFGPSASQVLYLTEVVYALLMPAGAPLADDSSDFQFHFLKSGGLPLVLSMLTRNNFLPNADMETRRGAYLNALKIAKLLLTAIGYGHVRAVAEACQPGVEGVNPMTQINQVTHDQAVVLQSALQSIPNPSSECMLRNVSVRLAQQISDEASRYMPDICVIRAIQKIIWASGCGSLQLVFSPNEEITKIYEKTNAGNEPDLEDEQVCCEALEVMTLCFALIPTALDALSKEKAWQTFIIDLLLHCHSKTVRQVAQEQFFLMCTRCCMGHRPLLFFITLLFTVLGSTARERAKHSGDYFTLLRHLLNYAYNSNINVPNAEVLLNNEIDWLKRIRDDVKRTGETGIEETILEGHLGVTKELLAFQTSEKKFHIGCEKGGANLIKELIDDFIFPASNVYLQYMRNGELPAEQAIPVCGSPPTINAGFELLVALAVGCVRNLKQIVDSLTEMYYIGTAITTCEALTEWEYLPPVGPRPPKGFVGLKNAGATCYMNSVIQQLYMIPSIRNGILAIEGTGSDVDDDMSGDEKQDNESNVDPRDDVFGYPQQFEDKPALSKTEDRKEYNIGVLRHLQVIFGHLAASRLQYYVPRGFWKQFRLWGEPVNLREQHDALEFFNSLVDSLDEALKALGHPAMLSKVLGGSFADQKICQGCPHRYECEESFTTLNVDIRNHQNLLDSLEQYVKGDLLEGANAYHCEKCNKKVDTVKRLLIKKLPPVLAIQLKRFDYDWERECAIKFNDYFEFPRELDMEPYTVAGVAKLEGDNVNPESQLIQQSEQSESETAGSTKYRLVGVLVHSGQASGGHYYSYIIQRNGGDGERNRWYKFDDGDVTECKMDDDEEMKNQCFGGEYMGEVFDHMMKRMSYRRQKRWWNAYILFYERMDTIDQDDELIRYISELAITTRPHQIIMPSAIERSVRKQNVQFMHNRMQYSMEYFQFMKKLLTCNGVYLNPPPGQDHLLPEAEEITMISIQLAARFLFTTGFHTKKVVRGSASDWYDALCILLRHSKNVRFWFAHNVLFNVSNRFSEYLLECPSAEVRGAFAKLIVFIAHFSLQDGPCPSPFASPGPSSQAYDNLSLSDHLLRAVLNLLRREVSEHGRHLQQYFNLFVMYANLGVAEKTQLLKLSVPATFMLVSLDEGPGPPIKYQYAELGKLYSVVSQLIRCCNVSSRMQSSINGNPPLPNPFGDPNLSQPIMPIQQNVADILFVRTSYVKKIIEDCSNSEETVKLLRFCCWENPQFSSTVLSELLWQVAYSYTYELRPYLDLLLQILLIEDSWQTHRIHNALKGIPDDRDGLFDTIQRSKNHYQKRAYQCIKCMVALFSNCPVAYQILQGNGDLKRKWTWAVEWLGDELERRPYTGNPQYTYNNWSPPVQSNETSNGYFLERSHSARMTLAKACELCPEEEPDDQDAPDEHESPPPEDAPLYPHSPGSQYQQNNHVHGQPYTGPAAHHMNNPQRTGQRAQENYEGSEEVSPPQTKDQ

O=C(CCl)NCc1ccc(N2CCOCC2)nc1
inactive: USP42 -0.0847 | USP46 0.0882 | USP47 -0.466 | USP48 -0.188 | USP5 -0.217 | USP54 0.658 | USP7 -0.147 | USP8 -0.289 | USP9X -0.26 | UniProt O00487 -0.226
